The supplement of paper PMC10681739

How the values were obtained:
ETS1 [1] = target: T1, ETS1 (UniProt P14921); test: ETS1 binding intensity (PBM fluorescence), ETS1 alone (arbitrary fluorescence units); higher = stronger binding; details: ETS1 concentration 1 nM; RUNX1 concentration 0 nM
T1 sequence: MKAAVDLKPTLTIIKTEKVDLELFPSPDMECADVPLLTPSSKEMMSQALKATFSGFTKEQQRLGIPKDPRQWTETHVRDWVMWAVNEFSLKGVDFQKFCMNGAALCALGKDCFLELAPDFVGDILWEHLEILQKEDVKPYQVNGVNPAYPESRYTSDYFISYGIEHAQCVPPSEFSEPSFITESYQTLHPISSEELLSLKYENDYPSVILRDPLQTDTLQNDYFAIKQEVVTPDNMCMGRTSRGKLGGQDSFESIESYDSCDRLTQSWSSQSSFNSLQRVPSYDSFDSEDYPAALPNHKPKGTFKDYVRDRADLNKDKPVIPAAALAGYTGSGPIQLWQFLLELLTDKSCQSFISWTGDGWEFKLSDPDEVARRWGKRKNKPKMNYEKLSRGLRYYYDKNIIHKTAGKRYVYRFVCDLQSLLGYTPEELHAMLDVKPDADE

RUNX1 [2] = target: RUNX1 (UniProt Q01196); test: RUNX1 binding intensity (PBM fluorescence), RUNX1 alone (arbitrary fluorescence units); higher = stronger binding; details: RUNX1 concentration 2 nM; ETS1 concentration 0 nM
Description: (§1)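 Cooperative gcPBM on 36-bp genomic probes with neighbouring ETS1 and RUNX1 sites. Recombinant human RUNX1 (2 nM) was incubated alone or with ETS1 (25 nM) and detected with anti-RUNX1 antibody plus Alexa488 secondary. Values are medians over 4 replicate spots; the RUNX1+ETS1 data were normalised to the RUNX1-only data. The probes sit in constant array flanks that are not printed.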

RUNX1 [3] = target: RUNX1 (UniProt Q01196); test: RUNX1 binding intensity (PBM fluorescence) in presence of ETS1, normalised to RUNX1-only experiment (arbitrary fluorescence units); higher = stronger binding; details: RUNX1 concentration 2 nM; ETS1 concentration 25 nM
Description: as §1

ETS1 [4] = target: T1, ETS1; test: ETS1 binding intensity (PBM fluorescence) in presence of RUNX1, normalised to ETS1-only experiment (arbitrary fluorescence units); higher = stronger binding; details: ETS1 concentration 1 nM; RUNX1 concentration 25 nM
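Throughout, for RUNX1 binding intensity (PBM fluorescence) in presence of ETS1, normalised to RUNX1-only experiment: Full-length recombinant human ETS1 or RUNX1 bound to double-stranded 36-bp genomic probes on microarrays, detected by protein-specific primary antibody and Alexa488 secondary, spot fluorescence as median of four replicate spots.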
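Throughout, for RUNX1 binding intensity (PBM fluorescence), RUNX1 alone: Full-length recombinant human RUNX1 bound to double-stranded 36-bp genomic probes on a high-density microarray, scored as Alexa488 fluorescence per spot via anti-RUNX1 antibody, median of four replicate spots.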

Chain of RUNX1 (Q01196 whole entry): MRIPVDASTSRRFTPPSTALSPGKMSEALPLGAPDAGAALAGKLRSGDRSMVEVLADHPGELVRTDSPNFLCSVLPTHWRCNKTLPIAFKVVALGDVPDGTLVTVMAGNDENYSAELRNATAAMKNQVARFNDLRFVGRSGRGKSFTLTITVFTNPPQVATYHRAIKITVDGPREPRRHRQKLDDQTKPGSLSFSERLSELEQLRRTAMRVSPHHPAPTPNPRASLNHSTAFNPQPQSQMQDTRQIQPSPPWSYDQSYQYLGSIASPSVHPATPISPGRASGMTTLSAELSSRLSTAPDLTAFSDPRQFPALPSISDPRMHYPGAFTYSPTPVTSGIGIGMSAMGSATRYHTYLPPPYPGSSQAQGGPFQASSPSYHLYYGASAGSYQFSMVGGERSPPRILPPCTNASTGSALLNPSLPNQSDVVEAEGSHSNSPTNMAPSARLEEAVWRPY

Sequence	ETS1 binding intensity (ETS1 [1])	RUNX1 binding intensity (RUNX1 [2])	RUNX1 binding intensity (RUNX1 [3])	ETS1 binding intensity (ETS1 [4])
AGGCCGCCTACAGGATGTTGGAAACCACAGGGCCCG	2910	765	2660	
GCTCTGGGTCACACAGGATGTGGTTTTTGAAGTTTG	8060	1210	10400	
CAGGCCTTTCCTGCTATCGTTTGTGGTTTGAGCAGT	429	1940	3830	
CCTGCGGATCACGGAAGTGGCTGCGGTCGGCGCCAT	2160	1360	4890	
ATCACAAGCAGAGGATGTGGTTAGTGTTTCGTTCCA	804	995	2160	
TGCCACATCCTGCCCCTCCCCAGGTCTAACCACCAA	696	1260	3360	
TTGATTGGAGCAGGATGTGGTCAGAACAGTATGCAG	3190	794	4860	
AATGAAGGAGGGGCAGGATGTGGTCTTGGTGAATCA	2520	746	1440	
TGAAGCAGGCGGAAGTGCTGTGGTTTCTGGCGACTG	4090	939	2830	
CTCAGGGTACCAGGATGTGGTTTAGCTTAGGGGTGG	1840	980	2310	
TGAGCCTTGGAAGGAAATGATTCACCACAATACTGT	741	831	867	
GAACCTGGGAGGCGGAAGTTGCGGTTAGCCGAGATC	6030	13500	56300	
AAGTTGATTTCCGGGTAGTCTGTGGTTTCCTAATCA	1040	1210	3880	
GTATCACTTCCTGTTTTCCTCTGTGGCTTACTGCTG	3310	1300	3210	
GCTTCTTCCGGCCGGGCCGAGAGGTGGTTACATTCG	683	792	1940	
GCAGTCAGAAGGTGCGGATGCGGTAAGGTATGCGCT	1130	835	1270	
CAGAGCCAAACATGCGGAAGTGGTTACGTGTACTAG	3280	795	1900	
GTTGCAGGAAACGATGGGTTTTGTGGTATGAACTGC	813	829	1700	
GCAGAGAGATTGGCCGGATGCGGTGGCTCACGCCTT	4850	683	1140	
AACCCGGAAGTGGACACGGAGCTCGGCTGCGGCTCC	1750	705	1530	
CGGGTTGGGCAGGAAGCAGCATGACCGCAGTGGGTC	1740	959	3250	

Sequence	ETS1 binding intensity (ETS1 [1])	RUNX1 binding intensity (RUNX1 [2])	RUNX1 binding intensity (RUNX1 [3])	ETS1 binding intensity (ETS1 [4])
GCTAGACAGGAAACAGTGAGCTTCTGTGGGCAGGAG	2770	758	1060	
TTCTTCCCCCTTCCGGTCGCTGAGTGGTTGAGGCCG	4140	898	2500	3610
AACAAAGAGAGAGGAAGTGGGTTGGGCGGGGGGGGT	1880	1010	1040	1990
ATTTAGGAGGAAGTTTCCAGTACCACAACCTCACAG	430	868	788	709
TAAATGTTTCCTAAAAGCTCTTTCATAAACCACAGT	390	970	884	669
GGCCAGGCAGGAAGTCCCGCGCCACAAGCGGCCGTC	3050	758	1230	3300
CCCCCTGAACATCCGGGGCCTTTTAACCGCCCACGG	1290	937	1790	1690
GCAGAAGAGGAAATGGTTTGCCTGTGCGGTGGGGGA	1370	821	999	3280
CTTTGCTGCAGGATGTTCTAACCACAAGCCCAGGAG	1070	3030	7310	6670
AGGTGTACTTTCCGGGTGCAGACCGCGAATGGATCG	383	743	1120	534
CCTGGGCAAGGCCGGATGCCTGTGGCTTCCAGGCTG	2880	685	1060	3350
GCGAGACGCGGAAGAGGCTTGCGGTTGACCAAAGAA	407	1830	4310	2010
GGGGTCAGGAAATGGGTGTGCCGCGGGTAAGGCGCT	949	733	984	921
TGCACGGTAAGCAGGAAGCTGCGGCCGAGCTGAGTC	2020	687	1030	3120
GCTTGTCTTCCGGTTTCGTCGCCGCCGCAGGCGCAC	1730	840	1780	1880
GACCAATGTAAACAAGGATGTGGGTTCTCCGGCCAC	784	785	1190	3290
GAGACAGGAAATGTAGACTTGAGTCCTGTGGTAAAC	1910	739	1260	6740
TATGTCTGACTTCCGCTCGTGGTTTCCATCTTAGCC	2870	895	2850	5230
CTGAAAAACCGGAAGTGGGTGGTTTGAAACGTAAAT	18000	776	4130	20800
CCACCCTCCGTCCGGCCGCGACCGCGAGGAGGAAGA	948	841	1130	1060
GCAGAGTTTACAACAGGATGTGGTTATTGGCGCTGC	8870	777	4380	46800

Sequence	ETS1 binding intensity (ETS1 [1])	RUNX1 binding intensity (RUNX1 [2])	RUNX1 binding intensity (RUNX1 [3])	ETS1 binding intensity (ETS1 [4])
AAGGCGGAGGAAGGGAAAATTGTGGTTGGGCAGAGG	511	835	887	742
GAGAAAAGAGACTGAGGATGTGGTTTGGGGTGTGGG	661	844	1050	6260
GCAAACAGCACATCCGGTGTGGTCGACGGGTCCTCC	5820	728	1830	6160
CTGCCGCGACAGACAGGATGTGGCTTCTGCTCTGTC	8750	610	1960	16900
GGGACAGACTCTCCAGGATGTGGTTGGATTTTGGGC	1520	754	1040	
AAAGTTGTATAGTGAGGATGTGGTCAAGAACTCACC	577	1010	1180	4380
TTATTTCCGGTGTTGATCTTTTTAGTGGTACCAGGC	3400	1070	2990	3640
AATCATTTCCTGCCCTAACGTTTGTGGTCTGCCTAG	728	832	2760	1720
GGAGGTGGGGAGGAAGTTCTGAAACCACACACATTT	749	891	1090	
GCTGGGGCAGGAAGCTTCTAGGCCACAGACAGGACG	1190	711	865	1360
CTCGCCCCATTTCCCGTAAATATCAGCCACAGACCA	546	1350	1900	464
TGTGATAAGGATGTTCGTGTGCCTTGTGGTCAGGTG	623	889	905	1710
AGGCGCCGGAAAAACTACATCTCCCACAATCCTCGG	484	965	913	396
CCACTGCTTCCGCCTTCTCTGCTGGCTGCGGGGAGC	545	904	2210	516
GCACTTCCGGAGCCGGGCGTCTACAGACCGCGGCCA	868	804	2190	
GAAGCAGACAGGAAGTGGGTCTGAGCGGTGGAGGGA	7670	690	1910	8610
GCAGCTCTGGCAGGATGCGGTTAAATATGTAGCCAC	2030	2690	11300	12800
ATGTGCCCAAAGGATGTCACCGCAAAGATCATAGGA	561	1250	1820	
CTTAGCGGAAGAGGCGTGACCCAGGCGTACCGCAGG	497	804	870	1320
GCAGGCGGAGCTTGAGGAAACCGCAGATAAGTTTTT	463	9080	10200	2510
ACTGAACAAACCGGATGTGGTTCCCACCTGCAATCT	25000	850	11400	29500
